Experimental findings from PubChem BioAssay AID2685 (National Center for Advancing Translational Sciences (NCATS), 2010) are described below.

SMILES strings stand for the structures. Hit rate of the full screen: of about 320,000 compounds, about 2,100 (0.66%) were called active. Not shown: some 53% with an inconclusive outcome. The sample holds actives, similar compounds and a random draw of the others, so the mix is not that of the screen. Calls come from the whole dose curve; as a rule, active = well fitted inhibition curve with a large enough effect in the signal ratio, with a control signal flat (not every such curve was filed as active); inconclusive = small, poorly fitted or top-dose-only effect, or effect the other way, or a change in a side signal; inactive = flat fitted curve, though single readings scatter; the % refers to the signal ratio.
Potency is the fitted concentration of half-maximal effect.

The test in a line: qHTS Assay for Lipid Storage Modulators in Drosophila S3 Cells.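 For cell number change: cells counted by Cell Tracker Red CMTPX staining in the red channel.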 For lipid storage change, negative = inhibition: % is set by controls: 0 for no effect and ±100 for the full control effect. The following applies: BODIPY lipid droplet fluorescence, 18-24 h, cells fed with added oleic acid; cell number change: measured here: cell count max response; series mostly up to 46.1 µM; lipid storage change, negative = inhibition: at the top concentration. In outline:
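Drosophila S3 cells got compounds at several concentrations plus oleic acid (400 uM solution). Laser-scanning cytometry with 488 nm excitation read lipid droplets at 500-530 nm and cells at 575-640 nm. Percent activity was relative to 20 uM Triacsin C.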
(In general: qHTS replaces the single test concentration by a dilution series.)
In the case of `COc1ccc(N2C(=O)c3ccccc3C2=O)cc1`, the “lipid storage change, negative = inhibition” value was 19% (inactive) and the cell number change was 2.95%.
For `Cc1cc(F)c(F)c(C(=O)N2CCC(C)CC2)c1Cl` the same measures were 10.8% (inactive) and 0.433%.
As for `Cn1c(CC(=O)Nc2cccc(Cl)c2Cl)nnc1SCC(=O)NC1=NCCS1`, the “lipid storage change, negative = inhibition” value is 19% (inactive) and the cell number change was 10.7%.
Taken in the same sequence, the figures for `CC1CCN(C(=O)c2cc(Cl)nc3ccccc23)CC1` were 13.5% (inactive) and -4.42%.
Taken in the same sequence, the figures for `Cc1onc(-c2ccccc2Cl)c1C(=O)NCc1ccc(N2CCCC2=O)cc1` were 4.57% (inactive) and -1.75%.
`COc1ccccc1/C=C/C(=O)c1ccc(Cl)cc1`: the Potency was 4.61 µM (active) and the cell number change was 1.97%.
Take `CCOc1ccc(NC(=S)NC(=O)C2CCCC2)cc1`: the “lipid storage change, negative = inhibition” value was -6.34% (inactive).
Take `COc1cccc(CNS(=O)(=O)c2ccc3c(c2)CC(C)N3C(=O)C2CC2)c1` (stereo not given): the Potency is 11.6 µM (active) and the cell number change came to -26.9%.
On to `CCN(CC)c1ccc(/C=N/n2c(C)cc(C)cc2=O)cc1`, for which the “lipid storage change, negative = inhibition” value is 18.4% (inactive) and the cell number change came to 0.542%.
For `COc1ccc(C(C(=O)NC2CCCC2)N(C(=O)c2snc(C(N)=O)c2N)c2cc(C)ccc2OC)cc1OC` (stereo not given), the call was inactive and the cell number change is -1.28%.
In the case of `O=C(O)C1CCCN1C(=O)OCc1ccccc1` (stereo not given), the “lipid storage change, negative = inhibition” value is -4.77% (inactive) and the cell number change was 12.4%.
For `Cc1cccc(N(CC(N)=O)C2SC(=O)NC2=O)c1` (stereo not given) the same measures were -0.47% (inactive) and 8.77%.
`O=S(=O)(NC1=NCCC1)c1ccc(F)cc1`: the Potency was 20.6 µM (active) and the cell number change is 8.19%.
For the molecule `Cc1ccc(S(=O)(=O)CC(=O)Nc2nc(-c3ccccc3)cs2)cc1`, the outcome was inactive.
In the case of `O=C(Nc1cccc(F)c1)c1ccccc1`, the “lipid storage change, negative = inhibition” value is -7.05% (inactive) and the cell number change was -17.1%.
With `CCOC(=O)C1CCCN(C2CC(=O)N(c3ccc(C(C)C)cc3)C2=O)C1` (stereo not given), the “lipid storage change, negative = inhibition” value is -14.3% (inactive) and the cell number change was 15.9%.
Turning to `Cc1ccc(Nc2nc(C(=O)N3CCC(C(=O)NCCN4CCOCC4)CC3)cs2)cc1`, the molecule was called inactive.
With `O=C1CCCC2(O)C1C(c1cccc(Br)c1)NC(=O)N2Cc1ccccc1` (stereo not given), the “lipid storage change, negative = inhibition” value is -9.4% (inactive) and the cell number change turned out to be 1.15%.
With `Cc1ccc(NC(=O)C(C)Sc2nnc(C)n2CC2CCCO2)cc1` (stereo not given), the molecule was classed as inactive and the cell number change is 11.7%.
As for `O=C1OCc2ccc(NC(=O)c3ccccc3C(=O)O)cc21`, the “lipid storage change, negative = inhibition” value is -11.6% (inactive) and the cell number change is 2.9%.
Regarding `COc1ccc(N(CC(=O)NCc2ccccc2OC)S(=O)(=O)c2c(C)nn(C)c2C)cc1`, the lipid storage change, negative = inhibition was 22.2% [at 9.22 µM] (inactive).
As for `COCCCN(C(=O)c1ccccc1F)c1nc(-c2ccc(OC)cc2)cs1`, the molecule was classed as inactive and the cell number change is 7.94%.
Taken in the same sequence, the figures for `CN(C(=O)C1CCC(=O)N(Cc2ccccc2F)C1)C1CCOCC1` (stereo not given) were “inactive” and 7.76%.
With `COC(=O)[C@H](CC(C)C)NC(=O)NC1CCCCC1C` (stereo not given in full), the Potency is 25.9 µM (active) and the cell number change is -4.34%.
With `CCn1c(C)[n+](CC)c2ccc(C(=O)N(C)c3ccccc3)cc21`, the “lipid storage change, negative = inhibition” value was -2.21% (inactive) and the cell number change was 19.5%.
`CC(Sc1ccccc1)C(=O)N1CCN(S(=O)(=O)c2cccc(Br)c2)CC1` (stereo not given): the molecule was classed as inactive.
`CCN(CC)C(=O)Cn1cc(S(=O)(=O)Cc2cccc([N+](=O)[O-])c2)c2ccccc21`: the “lipid storage change, negative = inhibition” value is 1.45% (inactive) and the cell number change is 0.298%.
As to `CC(C)=CCCC(C)CN(C)CCc1ccccn1` (stereo not given), the Potency is 18.4 µM (active) and the cell number change was -0.762%.
Turning to `CC(C)N(Cc1ccccc1)S(=O)(=O)c1cccs1`, the “lipid storage change, negative = inhibition” value was -12.8% (inactive).
Take `CC(Sc1cnccn1)C(=O)O` (stereo not given): the “lipid storage change, negative = inhibition” value was -23.4% (inactive) and the cell number change turned out to be -4.62%.
In the case of `CC(C)N1C/C(=C/c2cccnc2)C(=O)/C(=C/c2cccnc2)C1`, the Potency was 23.1 µM (active) and the cell number change was -15.1%.
For the molecule `COc1ccc(N2C(=O)C3CCCN3C2=S)cc1` (stereo not given), the outcome was inactive and the cell number change was 13%.
In the case of `CC1CC(C)CN(S(=O)(=O)c2ccc3c(c2)C(C)(C)C(=O)N3C)C1` (stereo not given), the result was inactive and the cell number change was 26.4%.
Consider `Cc1cccc(CSCCNC(=O)CSCc2ccc([N+](=O)[O-])cc2)c1`, for which the Potency is 14.6 µM (active) and the cell number change came out at -21.3%.
For the molecule `Cc1cc(C)cc(-c2nnc(SCC(=O)NC3CC3)o2)c1`, the “lipid storage change, negative = inhibition” value was 18.4% (inactive) and the cell number change stood at 9.78%.
Taken in the same sequence, the figures for `O=c1cc(N2CCCCCC2)[nH]c(=O)n1-c1ccc(Cl)cc1` were -7.58% (inactive) and -2.94%.
Consider `CN(CCNC(=O)C1CCN(S(=O)(=O)c2cnc[nH]2)CC1)Cc1ccccc1`, for which the “lipid storage change, negative = inhibition” value is -0.914% (inactive) and the cell number change was 11.4%.
Consider `CC1CC1C(=O)N(C)CC(=O)Nc1cccc(F)c1` (stereo not given), for which the cell number change is -4.04% and the lipid storage change, negative = inhibition was -4.95% [at 0.0737 µM] (inactive).
For `N#Cc1ccc(C(=O)OCCCc2cc3ccccc3c(=O)o2)cc1`, the “lipid storage change, negative = inhibition” value was 9.51% (inactive) and the cell number change amounted to 18%.
In the case of `FC(F)(F)c1ccccc1-n1c(CN2CCCCC2)n[nH]c1=S`, the “lipid storage change, negative = inhibition” value was -4.58% (inactive) and the cell number change is -9.97%.
With `COc1ccc(C)cc1N(CC(N)=O)S(=O)(=O)c1ccc(C)cc1`, the “lipid storage change, negative = inhibition” value was 3.59% (inactive) and the cell number change stood at -13.9%.
Consider `O=C(NCc1ccccc1)c1ccc(Cl)nc1`, for which the “lipid storage change, negative = inhibition” value is 3.79% (inactive) and the cell number change was determined as 10%.
Taken in the same sequence, the figures for `Cc1cc(Nc2ccc(F)c(F)c2)nc(-c2ccccc2O)n1` were -1.55% (inactive) and -20.3%.
Taken in the same sequence, the figures for `O=C(CSc1nc2c(c(=O)n1-c1ccc(F)cc1)SCC2)N1CCCC1` were -0.194% (inactive) and -5.69%.
As for `CCCCn1c(N)c(N(CC)C(=O)c2ccccc2F)c(=O)[nH]c1=O`, the Potency was 8.2 µM (active) and the cell number change was 6.41%.
As for `CCN(CC)c1ccc(/C=C(/C#N)C(=O)NCc2ccccc2)o1`, the Potency was 2.06 µM (active) and the cell number change is -20.4%.
In the case of `Cn1c2ccccc2c(=O)c2ccc(C#Cc3ccccn3)cc21`, the Potency is 14.6 µM (active) and the cell number change was -26.5%.
Take `CC(C)C(NC(=O)c1ccco1)C(=O)NCc1ccc(C(=O)O)cc1` (stereo not given): the Potency was 6.51 µM (active) and the cell number change was -31.6%.
